Where “and” joins values, the source holds several entries; their conditions need not be identical. Equal values may be shown once. More than one record can exist for a structure, and the calls need not agree. Calls of active or inactive are those of the source. Rule for the calls: active = hit-call score of the fitted dose curve at least 0.9, where 1 is the maximum; inactive = score below 0.9.
Target: Hepatocyte nuclear factor 6 (Homo sapiens) (UniProt Q9UBC0)
Experiment: ATG_HNF6_CIS: Attagene CIS-FACTORIAL HepG2 Assay for human Hepatocyte Nuclear Factor 6 (HNF6) (AID 2282952)
Conditions: HepG2 Attagene cis-factorial HNF6 reporter transcription; actives raise or lower the signal
Description: ATG_CIS is a cell-based, multiplexed-readout assay that uses HepG2, a human liver cell line, with measurements taken at 24 hours after chemical dosing in a 24-well plate.ATG_HNF6_CIS is one of 52 assay component(s) measured or calculated from the ATG_CIS assay. It is designed to make measurements of mRNA induction, a form of inducible reporter, as detected with fluorescence intensity signals by Reverse transcription polymerase chain reaction (RT-PCR) and Capillary electrophoresis technology.Data from the assay component ATG_HNF6_CIS was analyzed into 1 assay endpoint. This assay endpoint, ATG_HNF6_CIS, was analyzed with bidirectional fitting relative to DMSO as the negative control and baseline of activity. Using a type of inducible reporter, measures of mRNA for gain or loss-of-signal activity can be used to understand the reporter gene at the transcription factor-level as they relate to the gene ONECUT1. Furthermore, this assay endpoint can be referred to as a primary readout, because this assay has produced multiple assay endpoints where this one serves a reporter gene function. To generalize the intended target to other relatable targets, this assay endpoint is annotated to the dna binding intended target family, where the subfamily is homeobox protein.
Human liver HepG2 cells are transiently transfected with multiple reporter transcription units (MRTUs) in 6-well plates using FuGene 6 reagent (Roche; 3 ml FuGene/1 mg DNA). The MRTU constructs are regulated by a cis-regulating element (promoter). […] A major difference between the CIS and TRANS system is that in CIS activities of endogenous TFs are measured, whereas the TRANS assay evaluates changes in activities of exogenous, chimeric NR-Gal4 proteins. […] At the end of 24 hour incubation, total RNA was isolated using TriZol reagent (Invitrogen). The isolated RNA is then reverse-transcribed using oligo(dT) primer and Mo-MLV reverse transcriptase (Invitrogen) with DNAse I (Ambion) treatment for 30 min. The one-tenth of the produced cDNA was amplified by PCR using Taq DNA polymerase (Invitrogen) and two reporter sequence-specific primers. The PCR products were fluorescently labeled by primer extension with 6-arboxyfluorescein (6-FAM) 5'-labeled reporter sequence-specific primer (2 min at 95 C, 20 s at 68 C and 10 min at 72 C) and these products were digested with 5U of HpaI (New England Biolabs) for 2h at 37 C. The fragments were purified using Qiaquick PCR columns (Qiagen), analyzed on an ABI 3130xL genetic analyzer (Applied Biosystems) with peak positions identified by using a set of X-rhodamine (ROX)-labeled MapMarker1000 molecular weight standards (BioVentures). The raw capillary electrophoresis data was processed using Attagraph software (Attagene).

Chain of Hepatocyte nuclear factor 6 (Homo sapiens) (Q9UBC0 whole entry, looked up): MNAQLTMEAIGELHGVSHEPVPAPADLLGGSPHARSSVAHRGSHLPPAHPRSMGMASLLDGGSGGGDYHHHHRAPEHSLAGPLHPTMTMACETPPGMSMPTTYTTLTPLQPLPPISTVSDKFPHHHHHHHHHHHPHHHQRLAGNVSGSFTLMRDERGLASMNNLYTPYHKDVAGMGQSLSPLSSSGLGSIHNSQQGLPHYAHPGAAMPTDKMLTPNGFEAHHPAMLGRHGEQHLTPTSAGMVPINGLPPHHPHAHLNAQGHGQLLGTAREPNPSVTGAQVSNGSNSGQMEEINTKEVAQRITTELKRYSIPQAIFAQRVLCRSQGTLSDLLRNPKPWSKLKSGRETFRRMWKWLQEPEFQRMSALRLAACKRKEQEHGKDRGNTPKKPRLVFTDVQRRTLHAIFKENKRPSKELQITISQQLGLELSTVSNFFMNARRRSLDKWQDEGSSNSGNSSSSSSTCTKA

| Compound | outcome | AC50 |
| --- | --- | --- |
| CCCCCCCCCCCCS | inactive | – |
| CCCc1ccc(O)cc1 | inactive | – |
| CCOC(=O)CC1(C)OCC(C)O1 (stereo not given) | inactive | – |
| CC(CCO)CC(C)(C)C (stereo not given) | inactive | – |
| NC(N)=NC(N)=NCCc1ccccc1 | inactive | – |
| C1COCO1 | inactive | – |
| CCCCOC(=O)C(C)OC(=O)CCC (stereo not given) | inactive | – |
| CC1=CC[C@@H]2C[C@H]1C2(C)C | inactive | – |
| CCC(=O)OC/C=C(\C)CCC=C(C)C | inactive | – |
| C[C@]12CC[C@@H]3c4ccc(O)cc4CC[C@H]3[C@@H]1CC[C@@H]2O | inactive | – |
| C=C1CC/C=C(\C)CC[C@@H]2[C@@H]1CC2(C)C | inactive | – |
| CCOC(=O)CC(C)C | inactive | – |
| CC(C)(CO)CO | inactive | – |
| C=C(C)C(=O)OCCN(C)C | inactive | – |
| CCCCCCCCSCc1cc(C)c(O)c(CSCCCCCCCC)c1 | inactive | – |
| O=C(O)c1ccc(C(=O)O)c(C(=O)O)c1 | inactive | – |
| CC(C)(O)C(=O)c1ccc(OCCO)cc1 | inactive | – |
| C=C1CC[C@H]2O[C@]2(C)CC[C@@H]2[C@@H]1CC2(C)C | inactive | – |
| CCCCN(CCO)CCO | inactive | – |
| O=c1cc(-c2ccc(O)cc2)oc2cc(O)cc(O)c12 | inactive | – |

| Compound | outcome | AC50 |
| --- | --- | --- |
| CC(C)(C)c1ccc(S)cc1 | inactive | – |
| CCC(C)(C)C1CCC(OC)CC1 (stereo not given) | inactive | – |
| O=C(O)CS | inactive | – |
| CCCCOCC(C)OCC(C)O (stereo not given) | inactive | – |
| OCC=Cc1ccccc1 | inactive | – |
| CCCCCCCCCOS(=O)(=O)O | inactive | – |
| CCC(C)(CCCC(C)C)OC(C)=O (stereo not given) | inactive | – |
| CC(C)C(=O)c1ccccc1 | inactive | – |
| CC(=O)C1C(=O)C=C(C)OC1=O (stereo not given) | inactive | – |
| CC(C)Cc1ccccc1 | inactive | – |
| CCCCOCCOCCO | inactive | – |
| CN(C)CCC=C1c2ccccc2CCc2ccccc21 | inactive | – |
| C=C(C)C(N)=O | inactive | – |
| CC(C)(O)CCc1ccccc1 | inactive | – |
| Cc1cccc(O)c1 | inactive | – |
| COC(=O)c1ccc(C(=O)OC)cc1 | inactive | – |
| O=C(c1ccc(OCCN2CCCCC2)cc1)c1c(-c2ccc(O)cc2)sc2cc(O)ccc12 | inactive | 11.1 µM (active) and 21.4 µM (active) |
| CCO[Si](CCC#N)(OCC)OCC | inactive | – |
| Cc1cccc(C)c1 | inactive | – |

Reference: PubChem BioAssay (EPA / NIEHS)
